Screening data: PubChem BioAssay, National Center for Advancing Translational Sciences (NCATS)
Compounds with a hit are over-represented: about 0.52% of the library has one in this group of screens.
Chronic BCR inh – chronic active BCR signaling inhibition. ABC-DLBCL IkBa-CBG/CBR reporter, luminescence ratio, 4 h. Potency, µM (highest dose often 46.1 µM), inactives show at the top dose activity change, negative = inhibition, usual class: inhibitors. 0.05% of 340,000 active; active = well fitted inhibition curve with a large enough effect in the signal ratio, with a control signal flat, not every such curve was filed as active; inconclusive = small, poorly fitted or top-dose-only effect, or effect the other way, or a change in a side signal; the % refers to the signal ratio;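 also: plate controls were basal doxycycline-induced cells for no effect and cells given 10 µM MG132 for full effect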
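Concentration-response series (up to 46 uM) were applied to TMD8 dual-reporter cells for 4 h at 37C with doxycycline. Green/red ratio, after filter-overlap correction, defined %Activity; red signal alone was normalised to basal cells and zero luminescence.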
RGS4 inhibitor – blocks human RGS4-accelerated GTP hydrolysis. Potency, µM (doses to about 114 µM), for the others: at the top dose activity change, negative = inhibition, most hits filed as inhibitors. P49798. Transcreener GDP fluorescence polarization, RGS4-accelerated GTP hydrolysis. 0.039% of 390,000 active; also: nearly all actives have a fitted effect of over 75% in size
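MLSMR compounds (23 nl, pin-transferred) preincubated 10 min at room temperature with a 500nM (2x) first reagent, then RGS4 at 900nM (2x) plus Transcreener GDP mix added; fluorescence polarization (620/688 nm) read before and after 90 min at 30 °C.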
USP2a block – USP2a (human) protease inhibition; O75604; USP2 core, Ub-CHOP2 coupled fluorogenic reporter, 485/531; Potency, µM (doses to about 38.3 µM), for the others: top-dose activity change, negative = inhibition, usual class: inhibitors; 0.01% of 330,000 active;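 also: plate controls were DMSO wells for no effect and full inhibition by NEM control for full effect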
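Deubiquitinase activity read as fluorescence (485/531 nm) after Ub-CHOP2 cleavage activates the enterokinase reporter on its substrate; USP2 core 10nM, Ub-CHOP2 and substrate 25nM each, 30min compound preincubation then 60min RT; data normalized to NEM, curves fitted.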
Eya2 phos inh – inhibitors of human Eya2 phosphatase activity; O00167; recombinant Eya2, OMFP fluorescence dephosphorylation (OMFP is methylfluorescein phosphate); Potency, µM (top dose mostly 76.9 µM), for the others: at the top dose activity, negative = inhibition, usual class: inhibitors; 0.006% of 330,000 active; AID 488837
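Eya2 protein (added as 0.2 uM solution) was preincubated with compound for 10 min at ambient temperature in 50 mM HEPES pH 7.5, 50 mM NaCl, 5 uM MgCl2, 0.05% BSA, 1 mM DTT. OMFP (added at 50 uM) then reacted 10 min; fluorescence read at 485/525 nm.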
KAT2A inh – GCN5L2 (KAT2A) acetyltransferase inhibition; 0.21% of 390,000 active; Q92830; Potency, µM (highest dose often 58.9 µM), inactives show at the highest dose activity change, negative = inhibition, hits mostly inhibitors; GCN5L2 HAT assay, ThioGlo1 CoA-SH fluorescence; AID 504327
Target sequence (Q92830 whole entry, looked up): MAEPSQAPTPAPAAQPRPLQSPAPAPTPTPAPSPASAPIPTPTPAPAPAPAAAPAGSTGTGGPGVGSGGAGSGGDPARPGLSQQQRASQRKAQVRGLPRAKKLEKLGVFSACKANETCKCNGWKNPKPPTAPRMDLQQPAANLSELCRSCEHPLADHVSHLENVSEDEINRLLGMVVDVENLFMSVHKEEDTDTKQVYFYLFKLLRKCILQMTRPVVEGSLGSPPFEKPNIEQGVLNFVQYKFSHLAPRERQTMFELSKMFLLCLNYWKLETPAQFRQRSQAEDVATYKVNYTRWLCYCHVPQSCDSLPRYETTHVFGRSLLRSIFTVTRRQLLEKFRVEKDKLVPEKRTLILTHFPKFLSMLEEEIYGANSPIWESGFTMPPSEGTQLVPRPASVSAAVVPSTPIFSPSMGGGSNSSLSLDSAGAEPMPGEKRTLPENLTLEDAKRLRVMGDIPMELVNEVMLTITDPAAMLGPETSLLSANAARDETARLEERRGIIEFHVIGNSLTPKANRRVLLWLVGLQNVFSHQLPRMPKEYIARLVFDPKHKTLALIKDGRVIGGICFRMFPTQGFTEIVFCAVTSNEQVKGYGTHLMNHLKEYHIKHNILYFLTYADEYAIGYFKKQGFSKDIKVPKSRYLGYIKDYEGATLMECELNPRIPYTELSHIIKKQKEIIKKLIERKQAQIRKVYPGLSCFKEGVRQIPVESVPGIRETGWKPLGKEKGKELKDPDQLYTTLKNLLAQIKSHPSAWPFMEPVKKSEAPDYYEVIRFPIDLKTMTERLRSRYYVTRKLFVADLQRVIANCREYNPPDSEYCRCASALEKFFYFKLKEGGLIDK
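Fluorescence readout, Ex340nm/Em540nm: ThioGlo1 (50uM final) reacts with free CoA thiol released as 20nM GCN5L2 acetylates H3(1-25) peptide (75uM) using acetyl-CoA (70uM). Compound and enzyme sat 15 min beforehand; 20 min room-temperature reaction.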
uPA generation – inhibitors of cell surface uPA generation; cell surface uPA generation assay, qHTS; Potency, µM (top dose mostly 38.3 µM), without a hit: top-dose activity change, negative = inhibition, hits mostly inhibitors; 0.31% of 330,000 active; AID 540303; active = well fitted inhibition curve with a large enough effect; inconclusive = small, poorly fitted or top-dose-only effect; inactive = no such curve, though single readings can be large or run the other way; tested in mouse RAW 264.7 cells; also: nearly all actives have a fitted effect of over 55% in size
An asterisk follows results filed as active; ? = inconclusive; . = not tested or not shown; ! = not confirmed by another sample; [ ] = another dose, or the depositor's remark. Unless noted, calls follow the shape of the dose curve; as a rule, active = well fitted curve in the direction sought with a large enough effect; inconclusive = small, poorly fitted or top-dose-only effect, or another doubt; inactive = no such curve, though single readings can be large; an effect the other way counts as inactive or inconclusive. Unless noted, % is scaled to controls: 0 for no effect and ±100 for the full control effect; potency is read from the fitted curve at half-maximal effect.

SMILES | Chronic BCR inh | RGS4 inhibitor | USP2a block | Eya2 phos inh | KAT2A inh | uPA generation
CC1=CC(=O)C=C(C)C1=NOS(=O)(=O)c1ccccc1 | ? | -9%[11.4 µM] | -1% | -41% | -19% | -11%
CC(CCc1ccc(O)cc1)NCCc1ccc(O)c(O)c1 (centres undefined) | . | -8%[56.9 µM] | . | 0% | -2% | 7.9µM*
C[n+]1ccc(/C=C/c2ccc3ccccc3c2)cc1 | . | . | . | . | 28µM* | .
Cc1cc(C)cc(C(=O)N(C)[C@H](Cc2ccc(-c3ccccc3)cc2)C(=O)N[C@@H](Cc2c[nH]c3ccccc23)C(=O)O)c1 | . | -98%[56.9 µM] | . | . | 32µM*! | .
COc1ccc(CCn2c(=S)[nH]c(=O)c3nccnc32)cc1OC | . | 11% | . | . | . | .
COc1ccc(Cl)cc1C(=O)O/N=C(\N)c1ccccn1 | -12% | 4% | -1% | 4% | 14% | 10µM*
O=C(O)CSC1=NS(=O)(=O)c2ccccc21 | . | -10% | . | . | . | .
Cc1ccc([N+](=O)[O-])cc1N=Nc1c(-c2ccc([N+](=O)[O-])cc2)[nH]n(C(N)=S)c1=O | ? | ? | 2% | -1% | 1% | -18%
O=C(c1cccc([N+](=O)[O-])c1)N1c2nc(-c3ccco3)nn2C2(CCCCC2)[C@@H]2CCCC[C@@H]21 | . | -36% | . | . | -10% | .
COc1ccc(CNc2oc(/C=C/c3cccc(OC)c3)nc2C#N)cc1 | . | -3% | . | . | -14% | .
O=C(Cc1cccs1)NCCS(=O)(=O)N1CCN(c2ccccc2F)CC1 | -18% | 28% | 1% | -42% | -5% | 3.2µM*
C=CCN1c2ccccc2[C@]23C[C@@H](C(=O)OC)N(C(=O)c4cccs4)C2=NC(C(=O)OC)=C(C(=O)OC)[C@H]13 | 3% | 5% | -9% | -1% | -9% | 6.3µM*
Nc1nn(-c2ccccc2)c(N)c1N=Nc1cccc(F)c1 | ? | -4% | -1% | -4% | -10% | 1.4µM*
O=C(CSc1nc2ccccc2o1)N/N=C/c1ccc(O)c(O)c1 | -17% | -3% | 0% | ? | -14% | 6.3µM*
c1cn2c(NC3CCCCC3)c(-c3ccc(SC4CCCCC4)cc3)nc2cn1 | 1% | 7% | -1% | -14% | -10% | -17%
CC(=O)N(C[C@@H](O)CO)c1c(I)c(C(=O)NC[C@@H](O)CO)c(I)c(C(=O)NC[C@@H](O)CO)c1I | . | . | . | . | 10µM* | .
CC1CCN(c2nc3ccc(C(=O)NCCCN4CCCCC4C)cc3s2)CC1 (centres undefined) | ? | 4% | 0% | 4% | 0% | 11µM*
CC(=O)Nc1ccc(Oc2cc(C#N)c(C#N)cc2N2CCOCC2)cc1 | 21µM* | 30% | 1% | 3% | -5% | -3%
O=C(COc1ccccc1-c1ccccc1)NN=C1CCCC1 | ? | -24% | -1% | -15% | -2% | 10µM*
CCCCNc1c(-c2ccc(OC)c(SC(C)CC)c2)nc2ccc(C)cn12 (centres undefined) | ? | 9% | 0% | -1% | ? | ?
O=C(NCCc1csc2nc(-c3ccccc3F)nn12)C(=O)Nc1cc(F)ccc1F | . | -8% | . | . | 3% | .
CCC1CSC(=Nc2ccc(C)cc2)N1C(=O)CN1C(=O)NC2(CCCC2)C1=O (centres undefined) | -9% | -30% | -5% | -1% | ? | 8.9µM*
CCOC(=O)c1c(NC(=O)COc2ccc(C)cc2C(C)(C)C)sc2c1CCC(C)C2 (centres undefined) | . | -24% | . | . | -3% | .
CCC(C)OC(=O)c1[nH]c2c(c1C)C(=O)CC(c1ccc(N(C)C)cc1)C2 (centres undefined) | 5% | -10% | -1% | -30% | ? | 10µM*
Cc1cc2nc3c(=O)[nH]c(=O)nc-3n(C)c2cc1C=O | . | . | . | . | 28µM* | .
SMILES | Chronic BCR inh | RGS4 inhibitor | USP2a block | Eya2 phos inh | KAT2A inh | uPA generation
CCOCCOC(=O)c1[nH]c2c(c1C)C(=O)CC(c1ccc(N(C)C)cc1)C2 (centres undefined) | ? | -20% | 0% | -14% | -2% | 13µM*
CCOc1cccc(/C=C(/C#N)c2nc3ccccc3[nH]2)c1OCC(=O)O | 6% | 7% | -2% | 9% | -17% | -18%
O=C1C2CCCCN2C(=O)N1CCN1CCN(c2cccc(Cl)c2)CC1 (centres undefined) | . | 1% | . | . | . | 15%
Cc1cc(C(=O)N/N=C/c2cccc(OC(=O)c3cccc(Br)c3)c2)n[nH]1 | -8% | 21% | 0% | -1% | -4% | -11%
CC(=O)N1CC=CC1(C)C(=O)NCc1cc(F)cc(C(F)(F)F)c1 (centres undefined) | -1% | 8% | 3% | 8% | 0% | 6%
N#Cc1c([N+](=O)[O-])cc([N+](=O)[O-])cc1S(=O)(=O)Cc1ccccc1 | ? | ? | -2% | 5% | 14µM* | -10%
CN(C)c1ccc(/C=C(\C#N)c2ccccc2)cc1 | ? | -7% | 2% | ? | -9% | 0.89µM*
CCN(CC)C1=CC(=O)OC12CCCCC2 | -3% | ? | 1% | 0% | 20µM* | -5%
Nn1c(SCC(=O)Nc2ccc3c(c2)OCCO3)nnc1-c1cccnc1 | -3% | -13% | 3% | -2% | 0% | 0%
c1cn2c(NC3CCCC3)c(-c3ccc(N4CCOCC4)cc3)nc2cn1 | -11% | -18% | 3% | -6% | -12% | 5.6µM*
Cc1ccc(C)c(Nc2cc(C)nc(-c3ccccc3O)n2)c1 | ? | -8% | -4% | -23% | 1% | 7.1µM*
O=C(Nc1ccc2[nH]ncc2c1)c1ccc(F)cc1 | ? | 3% | -1% | -7% | -13% | -12%
O=C(O)c1ccccc1Nc1ccc(CCc2ccc(Cl)c(Cl)c2)cc1 | . | . | . | . | 11µM* | .
[O-][n+]1cccc(CO)c1 | . | . | . | . | -4% | .
O=C1C2C(c3ccccc3)CC=CC2C(c2ccc(C(F)(F)F)cc2)N1Cc1ccccc1 (centres undefined) | . | -12% | . | . | . | .
Cc1ccccc1N1CCN(S(=O)(=O)CC23CCC(CC2NC(=O)C(N)CCS(C)(=O)=O)C3(C)C)CC1 (centres undefined) | . | . | . | . | 4% | .
Cc1ccc(/C=C(\CCC(=O)O)c2nc3ccccc3s2)cc1[N+](=O)[O-] | -5% | -46% | -2% | -4% | 3% | 22%
